Assay outcomes as filed in PubChem.
DT40 TDP1 no CPT – qHTS for Inhibitors of human tyrosyl-DNA phosphodiesterase 1 (TDP1): qHTS in cells in absence of CPT. DT40 Tdp1-/- hTDP1 cells, no CPT, ATP luminescence, 48 h. Potency, µM (series often up to 46.2 µM), without a hit: at the top dose activity change, negative = growth inhibition, most hits filed as inhibitors. actives 15% (n = 420,000). AID 686978, 2013; note: potency is the fitted concentration of half-maximal effect; nearly all actives have a fitted effect of over 55% in size
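Readout: luminescence from CellTiter-Glo after 30 min in the dark at RT. Cells: DT40 Tdp1-/- with stable hTDP1, 400/well. Exposure: compounds alone, ≥48 hr, 37 °C.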
IL-1B inflam inh – inhibitors of inflammasome signaling (IL-1 beta secretion) | THP-1 LPS/ATP IL-1B secretion, AlphaLISA, 16 h; active compounds read low | activity change, % at 57.5 µM | actives 4.7% (n = 360,000) | AID 743279; in the data active = activity change below about -50%; inconclusive = mostly about -30% to -49%
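THP-1 cells pretreated 1 hr with compounds (up to 57.5 uM final), then stimulated with LPS (250 ng/mL final) plus ATP (1.25 mM final); secreted IL-1B measured by AlphaLISA after 16 hr, decreased signal indicating inhibition.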
Six1-Eya2 blk – inhibitors of human Six1/Eya2 interaction; actives 0.56% (n = 360,000); activity change, % (concentration not given with the values); Q15475+O00167; AID 651725; AlphaScreen GST-Six1/His-Eya2 binding, biochemical; active compounds read low; in the data active = activity change below about -65%; inconclusive = mostly about -30% to -63%
Target sequence (O00167 whole entry, looked up): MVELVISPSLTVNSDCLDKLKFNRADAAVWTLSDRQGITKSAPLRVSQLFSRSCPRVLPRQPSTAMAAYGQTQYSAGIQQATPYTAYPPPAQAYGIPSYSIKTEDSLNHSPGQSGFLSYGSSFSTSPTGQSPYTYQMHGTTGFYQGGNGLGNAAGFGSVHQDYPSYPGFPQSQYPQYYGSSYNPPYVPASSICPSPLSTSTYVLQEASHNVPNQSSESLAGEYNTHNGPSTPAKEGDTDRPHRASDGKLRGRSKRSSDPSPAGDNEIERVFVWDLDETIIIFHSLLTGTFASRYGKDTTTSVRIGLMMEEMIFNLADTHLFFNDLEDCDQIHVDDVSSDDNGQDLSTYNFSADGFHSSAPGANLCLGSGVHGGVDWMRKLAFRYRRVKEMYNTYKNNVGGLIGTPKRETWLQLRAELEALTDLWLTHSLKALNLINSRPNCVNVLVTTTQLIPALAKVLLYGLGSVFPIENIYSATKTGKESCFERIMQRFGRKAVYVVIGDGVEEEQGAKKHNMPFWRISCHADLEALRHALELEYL
Target sequence (Q15475 whole entry, looked up): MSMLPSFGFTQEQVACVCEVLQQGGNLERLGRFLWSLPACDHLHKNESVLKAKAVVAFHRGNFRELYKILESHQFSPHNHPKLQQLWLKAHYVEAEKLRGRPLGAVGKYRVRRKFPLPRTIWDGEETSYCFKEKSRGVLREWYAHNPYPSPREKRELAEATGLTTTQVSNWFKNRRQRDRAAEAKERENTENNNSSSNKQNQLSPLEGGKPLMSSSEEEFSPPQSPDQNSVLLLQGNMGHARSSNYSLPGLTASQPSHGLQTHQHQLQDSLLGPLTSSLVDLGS
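Six1/Eya2 binding was read as AlphaScreen signal after compounds were pinned into GST-Six1 plus His-tagged Eya2 (5X stock 250/500 nM) in pH 8.0 Tris/NaCl/TCEP buffer, beads added, then incubated 1 h, 37 C, dark.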
TDP1 inh – TDP1 (human) enzyme inhibition; actives 0.28% (n = 350,000); Q9NUW8; AID 485290; Potency, µM (highest dose often 130 µM), for the others: at the highest dose activity change, negative = inhibition, usual class: inhibitors; recombinant TDP1, AlphaScreen DNA substrate cleavage; note: potency is the fitted concentration of half-maximal effect; nearly all actives have a fitted effect of over 40% in size
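Recombinant E. coli-expressed Tdp1 (1 nM) preincubated with compound 15 min at RT, then 5'-biotin/3'-phosphotyrosine-FITC DNA substrate (15 nM) added for 5 min. AlphaScreen beads (10 ug/ml) added, 10 min RT; tyrosine-FITC cleavage read as signal loss.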
TDP1 cell CPT – growth inhibition of DT40 Tdp1-/-;hTDP1 cells with camptothecin (screen for TDP1 inhibitors) | Potency, µM (doses to about 46.2 µM), without a hit: top-dose activity change, negative = growth inhibition, usual class: inhibitors | actives 12% (n = 420,000) | chicken DT40 Tdp1-/-;hTDP1 cells + 20 nM CPT, ATP luminescence, 48 h; note: potency is the fitted concentration of half-maximal effect; nearly all actives have a fitted effect of over 55% in size
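Cell growth measured by CellTiter-Glo luminescence after a minimum 48 h, 37 C compound exposure with 20 nM CPT in Tdp1-knockout DT40 cells stably expressing hTDP1, seeded 400/well; qHTS titration format.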
CtBP-E1A inh – blocks the CtBP interaction with E1A. AlphaScreen GST-E1A/His-CtBP binding, 1536-well; active compounds read low. activity change, % (test concentration not listed). actives 0.49% (n = 340,000); in the data active = activity change below about -65%; inconclusive = mostly about -30% to -63%
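GST-E1A and His-tagged CtBP (125 nM each as 5X stock) were preincubated with pin-transferred compound for 2 h at 37 °C in the dark, then glutathione donor and nickel acceptor beads were added for 1 h before AlphaScreen reading.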
The depositor's hits bear a star; ? = inconclusive; · = no result shown; ! = not confirmed by another sample; [ ] = another dose, or the depositor's remark. Most compounds without a hit are left out; they make up all but 18% or so of the library. Unless noted, calls come from the whole dose curve; as a rule, active = well fitted curve in the direction sought with a large enough effect; inconclusive = small, poorly fitted or top-dose-only effect, or another doubt; inactive = no such curve, though single readings can be large; an effect the other way counts as inactive or inconclusive. % is set by controls: 0 for no effect and ±100 for the full control effect.

SMILES	DT40 TDP1 no CPT	IL-1B inflam inh	Six1-Eya2 blk	TDP1 inh	TDP1 cell CPT	CtBP-E1A inh
CN(Cc1c[nH]c2ccccc12)C1CCCCC1	1.2µM*	-10	-4	5%	0.41µM*	-1
CC(C)C1(C)N=C(c2ncccc2C(=O)O)NC1=O (centres undefined)	1%	0	-11	0%	-21%	8
Cn1c(O)c(Cc2ccc(OCc3ccccc3)cc2)c(=O)n(C)c1=O	-23%	7	-5	·	-18%	·
CS(=O)(=O)c1ccc(C2=C(CNC(=O)c3ccncc3)[C@H]3CC[C@@H](C2)N3Cc2ccccc2)cc1	-1%	-2	-3	·	5%	0
N[C@@H](Cc1cc(I)c(O)c(I)c1)C(=O)O	?	27	-24	0%	-12%	-26
O=C(Cn1c(NCCCl)nc2ccccc21)c1ccc(Br)cc1	?	-28	4	·	?	·
OC(c1ccccc1)(c1ccccc1)C1CN2CCC1CC2 (centres undefined)	?	-26	-2	-3%	?	1
Fc1ccc(N2CCN(c3ncnc4c3nc3n4CCCCC3)CC2)cc1	18µM*	·	·	-1%	-19%	·
c1ccc(C2(N3CCCCC3)CCCCC2)cc1	-18%	15	-1	1%	3%	-2
Cc1ccc(-n2nc(C)c3c2NC(=O)CSC3c2ccc(O)cc2)cc1Cl (centres undefined)	?	·	·	3%	-26%	·
O=C(CN1CCN(CCO)CC1)Nc1ccc(Cl)cc1C(=O)c1ccccc1	-12%	-3	3	2%[56.1 µM]	-7%	0
O=C(Nc1c(Cl)cccc1Cl)Oc1cccc2cccnc12	4.6µM*	128	-90*	·	4.1µM*	-94*
Oc1ccc2c3c1O[C@H]1c4c(c5ccccc5n4Cc4ccccc4)C[C@@]4(O)C(C2)N(CC2CC2)CC[C@]314	3.7µM*	·	·	17%	5.2µM*	·
CCCc1cc(N2CCN(c3ccc(OC)cc3)CC2)n2cnnc2n1	12µM*	·	·	-2%	16µM*	·
C[C@H]1CC[C@@H]2[C@@H](C)C(=O)O[C@H]3O[C@@]4(C)CC[C@H]1[C@@]32OO4	·	·	·	4%[56.1 µM]	·	·
Cc1ccnc2c1NC(=O)c1cccnc1N2C1CC1	8.2µM*!	5	-15	-6%	6.5µM*!	0
CCN1C(=O)c2ccccc2Sc2ccc(C(=O)N3CCC4(CC3)OCCO4)cc21	13µM*	36	5	3%	?	4
COc1ccccc1OCCCn1cc(C(C)=O)c2ccccc21	18µM*	21	2	2%	?	0
C=CCn1c(O)c(N=Nc2c(C)n(C)n(-c3ccccc3)c2=O)c(=O)[nH]c1=S	9.2µM*	24	-91*	0%	16µM*	-87*
Cc1ccsc1C(=O)C1CCCN(Cc2ccc(-n3cccn3)cc2)C1 (centres undefined)	15µM*	-16	-5	-8%	21µM*	23
Cc1c(C)c2c(c(C)c1OC(=O)CCC(=O)OCCO)CC[C@@](C)(CCC[C@H](C)CCC[C@H](C)CCCC(C)C)O2	?	·	·	·	11µM*	·
CCCSP(=S)(OCC)Oc1ccc(Cl)cc1Cl (centres undefined)	·	·	·	13%	·	·
Cc1c(N=Nc2c(O)[nH]c(=S)[nH]c2=O)c(=O)n(-c2ccccc2)n1C	8%	10	-84*	-2%	1%	-93*
O=C(O)C(Cl)(Cl)Cl	19%	18	4	6%	-8%	1
CCC1(O)CCC2C3CCC4=CC(=O)CCC4C3CCC21CC (centres undefined)	21µM*	16	0	·	23µM*	6
SMILES	DT40 TDP1 no CPT	IL-1B inflam inh	Six1-Eya2 blk	TDP1 inh	TDP1 cell CPT	CtBP-E1A inh
O=C1NC(=O)C2(Cc3c(nc4ccccn4c3=O)N3CCCCCC32)C(=O)N1Cc1ccccc1 (centres undefined)	23µM*	1	-3	3%	21µM*	-8
COc1ccc(C(CNC(=O)CCc2ccsc2)N(C)C)cc1 (centres undefined)	-12%	-18	-4	·	8%	-1
Cc1ncc([N+](=O)[O-])n1CCOC(N)=O	-5%	-3	5	3%	4%	·
COc1ccc(-n2nnnc2C(CCSC)N2CCC(n3c(=O)[nH]c4ccccc43)CC2)cc1 (centres undefined)	21µM*	-27	-22	·	?	-7
C=CCC(O)(C(=O)OC)c1ccccc1 (centres undefined)	·	·	·	2%	·	·
CCOC(=O)CCCCCNC(=O)c1c(O)[nH]c(=O)[nH]c1=O	3%	3	-1	·	-1%	3
CN1CCc2cc3c(c4c2[C@H]1Cc1ccccc1-4)OCO3	·	·	·	21%	·	·
CCOc1ccc(CN(CCc2ccc3c(c2)OCO3)Cc2cc(OC)ccc2O)cc1	18µM*	·	·	4%	?	·
N[C@H](CCCCCP(=O)(O)O)C(=O)O	0%	·	·	-4%[56.1 µM]	-6%	·
COC(=O)C(O)(c1ccc(NC(=S)NC(=O)c2ccc(Cl)cc2Cl)c(C)c1)C(F)(F)F (centres undefined)	21µM*	-21	-13	5%	?	-13
Cc1cccc(C)c1-n1nnnc1C(CCc1ccccc1)N1CCC(n2c(=O)[nH]c3ccccc32)CC1 (centres undefined)	5.8µM*	3	0	·	5.8µM*	13
COc1ccc(CNCCc2ccccc2F)c(OC)c1C	23µM*	-65*	2	·	15µM*	7
CCCCCCCCc1[se]c2ccccc2c1I	·	·	·	9%	·	·
Cc1ccccc1N1CCN(C2CCCN(C(=O)Cc3c(C)noc3C)C2)CC1 (centres undefined)	-5%	-5	4	0%	-6%	0
CCN(CC)S(=O)(=O)c1ccc(NN=C(C#N)C#N)cc1	?	-81*	-11	0%	?	-3
